# Screening data deposited in PubChem BioAssay by several laboratories.
# Compounds with a hit are over-represented: about 0.5% of the library has one in this group of screens.
# Tat export inh = E. coli Tat export inhibitors, primary screen, MC4100, TorA-mCherry reporter, fluorescence, single point; AID 488895, 2010; hit rate 0.036% among 340,000; inhibition, % at 10 µM;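 active = mean replicate inhibition at least 50% and at least half of replicates individually reaching 50%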;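 also: exported cargo escapes ClpAP degradation while cytoplasmic cargo is degraded and loses fluorescence; 0% = median of neutral control wells and 100% = median of NaSCN control wells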
# E coli growth-1 = E. coli V3065 growth inhibition, primary screen, counter-screen for AddAB inhibitor project, absorbance, OD600; AID 449728, 2010; 18 h; hit rate 0.27% among 330,000; inhibition, % at 11.9 µM;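 active = inhibition above the campaign's mean inhibition across all tested compounds plus 3 SD, cut at about 9.9% in these data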;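 also: uninfected addAB+ strain grown without phage in ampicillin broth; 0% = DMSO wells and 100% = ciprofloxacin 0.95 µg/ml wells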
# phage Ecoli inh = growth loss of phage-infected E. coli, primary screen, RecBCD inhibitor project, absorbance, with phage, HTS; inhibition, % at 11.9 µM; hit rate 0.26% among 360,000; AID 651602, 2012; in the data active = inhibition above about 11%
# AddAB inh = growth inhibition of E. coli expressing H. pylori AddAB, primary screen, AddAB inhibitor project, absorbance | inhibition, % at 11.9 µM | hit rate 0.29% among 330,000 | AID 435030, 2010; in the data active = inhibition above about 12%;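 also: 0% = vehicle wells of infected cells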
# E coli growth-2 = E. coli growth inhibition, primary screen, OD600; Escherichia coli growth, 23 h; active compounds read low; OD600 absorbance (no concentration beside the values); hit rate 0.21% among 330,000; AID 1053175, 2014;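 active = OD600 absorbance below the run mean of sample wells minus 3.6 SD, in any replicate, cut at about 0.56 in these data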
# AddAB confirm = growth loss of phage-infected E. coli expressing H. pylori AddAB, confirmation, AddAB inhibitor project, absorbance, E. coli V3065, T4 phage, triplicate. hit rate 64% among 880. OD; T4 phage with gene 2 nonsense mutations. shares compounds with AddAB inh. inhibition, % at 11.9 µM;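 active = mean inhibition above a set limit taken from the earlier primary screen, cut at about 13% in these data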;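 also: higher means less bacterial growth since AddAB block lets phage replicate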
# RecBCD counter = growth loss of RecBCD+ E. coli with mutant T4 phage, counter-screen for AddAB inhibitor project, absorbance, V66 E. coli; OD growth; AID 488955, 2010; hit rate 73% among 880; shares compounds with AddAB inh; inhibition, % at 11.9 µM;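 active = mean inhibition above the mean of solvent-only control wells plus 3 SD, cut at about 4% in these data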;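 also: optical density read after an 18 h incubation at 37 °C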
# Bact viability = bacterial viability inhibition counter-screen, confirmation, counter-screen for AddAB inhibitor project, absorbance | absorbance (AddAB counterscreen) | hit rate 35% among 880 | AID 488956, 2010 | shares compounds with AddAB inh | inhibition, % at 11.9 µM; in the data active = inhibition above about 25%
# RecBCD conf = growth loss of phage-infected RecBCD+ E. coli, confirmation, RecBCD inhibitor project, absorbance, E. coli V66, T4 gene 2 phage. E. coli V66 + T4 2- phage, growth OD. AID 651982, 2013. shares compounds with phage Ecoli inh. inhibition, % at 11.9 µM. hit rate 45% among 890;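 active = mean inhibition over triplicates exceeding the hit threshold derived in the original primary screen, cut at about 11% in these data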
# Ecoli viability = E. coli viability inhibition, counter-screen for RecBCD inhibitor project, absorbance, high throughput. shares compounds with phage Ecoli inh. absorbance (OD) growth. inhibition, % at 11.9 µM. hit rate 29% among 890. AID 651983, 2013; in the data active = inhibition above about 20%;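 also: E. coli strain V66 grown with compound alone and no phage infection; 0% = bacteria with DMSO vehicle only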
# AddAB counter = growth loss of phage-infected AddAB-carrying E. coli, confirmation, counter-screen for RecBCD inhibitor project, absorbance, E. coli V3065, T4 phage | inhibition, % at 11.9 µM | E. coli expressing H. pylori AddAB + T4 phage, OD growth; gene 2 mutant T4, recBCD-deleted host | shares compounds with phage Ecoli inh | hit rate 45% among 890;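 active = mean inhibition above the solvent-only control wells' mean plus 3 SD, cut at about 22% in these data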;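 also: higher means less bacterial growth from phage killing when AddAB is blocked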
# Starred values were filed as active, the others as inactive; / = no result shown.
SMILES,Tat export inh,E coli growth-1,phage Ecoli inh,AddAB inh,E coli growth-2,AddAB confirm,RecBCD counter,Bact viability,RecBCD conf,Ecoli viability,AddAB counter
c1ccc(-c2nnc(-c3ccccn3)nc2NC2CCCCC2)cc1,-10.4,18.0*,14.4*,15.7*,0.411*,20.5*,14.9*,13.8,6.4,6.3,18.4
CC1CN(C(C)CO)C(=O)c2cc(NS(=O)(=O)c3ccc(F)cc3)ccc2OC1CN(C)C(=O)Nc1ccc(C(F)(F)F)cc1 (configuration not stated),/,/,/,/,0.674,/,/,/,/,/,/
CS(=O)(=O)N1CCN(c2ccccc2NC(=O)c2ccc([N+](=O)[O-])o2)CC1,-0.4,0.0,1.2,1.0,0.687,/,/,/,/,/,/
Cc1onc(-c2ccccc2)c1C(=O)NC(=S)NNC(=O)c1ccc(O)cc1O,2.3,20.5*,15.4*,19.7*,0.562,12.7*,13.9*,18.2,9.2,11.4,25.4*
CC(=NNc1nc2ccc(Cl)cc2o1)c1ccccc1,/,/,/,/,0.659,/,/,/,/,/,/
CNC(=S)N1CCN(c2c(F)cc3c(=O)c(C(=O)O)cn(C4CC4)c3c2OC)CC1C (configuration not stated),73.5*,99.1*,99.7*,100.7*,0.045*,100.2*,101.2*,99.4*,101.4*,102.9*,102.5*
COc1ccc(NC(=O)Cn2cc(C(=O)c3ccco3)c3ccccc32)cc1,-3.7,18.4*,18.1*,16.2*,0.644,12.8*,13.0*,14.7,8.2,11.8,16.1
CCOc1ccc2oc(C(=O)NNC(=O)c3ccccc3O)c(C)c2c1,-7.6,25.5*,20.5*,25.0*,0.682,14.7*,20.5*,14.9,7.7,10.9,19.5
CC(=NNc1ccc(Cl)cc1)c1c(O)cc(C)oc1=O,/,/,/,/,0.67,/,/,/,/,/,/
Nc1ccc(S(=O)(=O)Nc2ccc(Cl)nn2)cc1,-1.1,12.1*,16.0*,19.5*,0.591,19.4*,11.1*,29.9*,11.6*,8.4,39.3*
Nc1ncn([C@@H]2O[C@H](CO)[C@@H](O)[C@H]2O)c(=O)n1,-1.8,93.2*,61.7*,95.6*,/,90.6*,28.9*,94.2*,47.7*,56.1*,102.7*
C=CC[n+]1c(/C=C2\C=Cc3cc(C)ccc3N2CC)ccc2ccccc21,-8.5,21.8*,11.7*,19.9*,0.534,65.7*,6.6*,24.4,3.3,2.5,36.3*
Nc1ncnc2c1ncn2C1O[C@H](CO)[C@@H](O)[C@@H]1O (some centres not stated),-5.1,-2.3,0.8,-1.1,/,/,/,/,/,/,/
O=C1CCCC2=C1C(c1ccc(Cl)cc1)C1C(=O)c3ccccc3C1=N2 (configuration not stated),-1.3,-3.4,0.1,0.7,0.662,/,/,/,/,/,/
Oc1c(C(Nc2nc3ccccc3s2)c2ccco2)ccc2cccnc12 (configuration not stated),-7.2,21.2*,14.5*,19.3*,0.661,13.6*,13.3*,12.4,8.4,9.2,16.1
O=S1(=O)CCOCC(CC2CCCCC2)N1Cc1ccccc1 (configuration not stated),/,/,/,/,0.697,/,/,/,/,/,/
Cc1nnc(SCC2=C(C(=O)O)N3C(=O)C(NC(=O)Cc4ccccc4)C3SC2)s1 (configuration not stated),8.2,-0.9,2.4,1.9,0.6,/,/,/,/,/,/
CC(C)c1ccc(NC(=O)CSc2nc3ncccc3[nH]2)cc1,17.7,3.0,8.4,2.7,0.679,/,/,/,/,/,/
O=C(NNC(=S)Nc1ccc(Cl)c(Cl)c1)c1ccccn1,3.4,17.5*,16.8*,13.6*,0.568,25.8*,16.9*,25.3*,13.8*,14.0,34.4*
COC(CC1OC1C(=O)C(C)OCc1ccccc1)OC (configuration not stated),/,/,/,/,0.703,/,/,/,/,/,/
CC1CC[C@]2(C(=O)OC3OC(CO)C(O)C(O)C3O)CC[C@]3(C)C(=CCC4[C@@]5(C)CCC(OC6OCC(O)C(OC7OC(CO)C(O)C(O)C7O)C6O)C(C)(C)C5CC[C@]43C)C2[C@]1(C)O (some centres not stated),/,/,/,/,0.691,/,/,/,/,/,/
O=C1NCCOC(=O)C(Cc2ccc(F)cc2)CCC=CCC1CC(=O)N(CCO)Cc1ccccc1 (configuration not stated),/,/,/,/,0.707,/,/,/,/,/,/
O=C(NC1CC1)C1=CC(C2CCCCC2)CC(OCc2ccc(CO)cc2)O1 (configuration not stated),/,/,/,/,0.736,/,/,/,/,/,/
CC(C)CC(CN(N=O)C(Cc1ccccc1)CN(C)N=O)N(CCc1ccccc1)N=O (configuration not stated),/,/,/,/,0.701,/,/,/,/,/,/
CC(=O)NC(c1ccc(C(C)C)cc1)c1ccc2cccnc2c1O (configuration not stated),2.9,24.1*,23.3*,19.7*,/,14.6*,17.4*,14.5,13.3*,16.4,19.9
SMILES,Tat export inh,E coli growth-1,phage Ecoli inh,AddAB inh,E coli growth-2,AddAB confirm,RecBCD counter,Bact viability,RecBCD conf,Ecoli viability,AddAB counter
CC(=NNC(=O)c1nc2ccccn2c1C)c1cccc([N+](=O)[O-])c1,/,/,/,/,0.662,/,/,/,/,/,/
CCCCC(=O)NC(c1ccc(C(C)C)cc1)c1ccc2cccnc2c1O (configuration not stated),-4.0,20.4*,17.1*,16.9*,0.688,17.9*,15.4*,16.8,9.3,9.9,16.1
CC(C)(C)C1C=C(C(=O)Nc2ccccc2)OC(OCc2ccc(CO)cc2)C1 (configuration not stated),/,/,/,/,0.694,/,/,/,/,/,/
O=C(N/N=C/c1ccc([N+](=O)[O-])o1)c1ccc(O)cc1,-29.2,97.2*,23.1*,98.1*,/,96.0*,23.8*,78.2*,17.0*,21.2*,98.2*
O=C(NNC(=S)NC(=O)c1ccccc1[N+](=O)[O-])c1ccccc1O,-5.7,16.6*,13.3*,17.1*,0.445*,11.3,14.0*,16.0,2.2,6.5,14.1
CCOc1ccc(NC(=O)c2ccc(NC(=O)c3cn4c5c(c(N6CCN(C)CC6)c(F)cc5c3=O)OCC4C)cc2)cc1 (configuration not stated),87.9*,97.1*,99.3*,94.8*,0.0665*,99.7*,100.3*,99.4*,103.1*,104.4*,104.2*
Cc1c(C(=O)NNC(=O)c2ccccc2O)oc2ccc(Br)cc12,-1.5,19.3*,12.7*,21.1*,0.715,17.4*,17.1*,15.4,8.0,9.9,10.5
